Legend:
Assay in all cases: log2 ratio of Biotin-Ahx-Ub-VS probe labelling (compound/DMSO); higher = less target engagement, active = hit call of the paper (q ≤ 0.05, log2 ratio ≤ -1)
Conditions in all cases: treatment time: 3 h
[1] = compound: CCC1N(CCc2sccc12)C(=O)CCl
Outline: (§1)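 Compound at 50 or 200 µM, or DMSO, was applied for 3 h in triplicate to HEK293T lysate (495 µg per sample, Tris/CHAPS/IGEPAL buffer with protease inhibitors), after which Biotin-Ahx-Ub-VS was added at 0.5 µM final for 1 h. The labelled DUBs were pulled down with NeutrAvidin, digested with LysC and trypsin, and run by diaPASEF LC-MS/MS. Ratios are averaged base-two logs of compound over DMSO from median-normalised label-free quantities by unpaired t-test, counting only proteins with at least 2 unique peptides.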

[2] = compound: CN1c2ccccc2C(CS1(=O)=O)NC(=O)CCl
Outline: as §1

[3] = compound: Cl.ClCC(=O)N1CCc2ncncc2C1
Outline: as §1

[4] = compound: Cl.Cn1ncc2C(CCCc12)NC(=O)CCl
Outline: as §1

[5] = compound: ClCC(=O)NC1CCOc2ccccc12
Outline: as §1

[6] = compound: ClCC(=O)NC1CCCc2ccccc12
Outline: (§2)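 Spectronaut label-free, global-median-normalised protein quantities underlie these values, which are average ratios of compound to vehicle from an unpaired t-test. They are reported as log2 and include only proteins identified by two or more unique peptides. Samples of HEK293T lysate (495 µg) were treated in triplicate with a compound concentration series or vehicle for 3 h, then labelled with Biotin-Ahx-Ub-VS at 0.5 µM final for 1 h before NeutrAvidin enrichment, LysC and trypsin digestion, and diaPASEF LC-MS/MS.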

[7] = compound: ClCC(=O)N[C@@H]1CCCc2ccccc12
Outline: as §2

[8] = compound: ClCC(=O)N[C@H]1CCCc2ccccc12
Outline: as §2

[9] = compound: CCC1N(CCc2cc(OC)c(Cl)cc12)C(=O)CCl
Outline: as §1

[10] = compound: CCCC1N(CCc2cc(OC)c(OC)cc12)C(=O)CCl
Outline: as §1

Measured: log2 ratio of Biotin-Ahx-Ub-VS probe labelling

UniProt Q9UGI0
UniProt Q9UGI0, sequence (Q9UGI0 whole entry): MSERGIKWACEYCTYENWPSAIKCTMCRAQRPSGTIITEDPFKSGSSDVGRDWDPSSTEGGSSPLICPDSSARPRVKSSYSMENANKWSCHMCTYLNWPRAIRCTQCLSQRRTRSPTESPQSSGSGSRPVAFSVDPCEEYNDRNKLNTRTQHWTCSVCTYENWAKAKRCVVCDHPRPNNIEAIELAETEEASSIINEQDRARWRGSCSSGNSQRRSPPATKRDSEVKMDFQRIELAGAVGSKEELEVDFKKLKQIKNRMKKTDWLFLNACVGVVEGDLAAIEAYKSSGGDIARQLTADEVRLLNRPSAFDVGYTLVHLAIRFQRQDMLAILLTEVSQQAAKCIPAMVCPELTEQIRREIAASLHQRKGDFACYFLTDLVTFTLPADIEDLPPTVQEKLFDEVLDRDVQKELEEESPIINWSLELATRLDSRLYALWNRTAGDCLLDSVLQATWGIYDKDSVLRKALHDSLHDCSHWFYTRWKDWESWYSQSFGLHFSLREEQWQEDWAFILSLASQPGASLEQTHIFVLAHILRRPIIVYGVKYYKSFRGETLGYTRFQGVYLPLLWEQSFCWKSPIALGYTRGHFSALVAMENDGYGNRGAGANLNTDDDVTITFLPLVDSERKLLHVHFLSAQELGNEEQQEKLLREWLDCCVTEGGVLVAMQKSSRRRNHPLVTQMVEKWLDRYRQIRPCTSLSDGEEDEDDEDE
inactive: [1]; compound concentration: 50uM -0.292 | [1]; compound concentration: 200uM -0.203 | [2]; compound concentration: 50uM -0.406 | [2]; compound concentration: 200uM 0.104 | [3]; compound concentration: 50uM -0.538 | [3]; compound concentration: 200uM -0.31 | [4]; compound concentration: 50uM -0.202 | [4]; compound concentration: 200uM 0.279 | [5]; compound concentration: 50uM 0.0945 | [5]; compound concentration: 200uM -0.4 | [6]; compound concentration: 0.78uM -0.0262 | [6]; compound concentration: 1.56uM 0.0502 | [6]; compound concentration: 3.13uM -0.0706 | [6]; compound concentration: 6.25uM 0.0502 | [6]; compound concentration: 12.5uM 0.00734 | [6]; compound concentration: 25uM -0.073 | [6]; compound concentration: 50uM -0.0421 | [6]; compound concentration: 100uM -0.161 | [6]; compound concentration: 200uM -0.304 | [7]; compound concentration: 0.78uM 0.0537 | [7]; compound concentration: 1.56uM -0.0707 | [7]; compound concentration: 3.13uM 0.111 | [7]; compound concentration: 6.25uM -0.134 | [7]; compound concentration: 12.5uM -0.0472 | [7]; compound concentration: 25uM -0.0247 | [7]; compound concentration: 50uM -0.136 | [7]; compound concentration: 100uM -0.218 | [7]; compound concentration: 200uM -0.262 | [8]; compound concentration: 0.78uM -0.114 | [8]; compound concentration: 1.56uM 0.117 | [8]; compound concentration: 3.13uM -0.00437 | [8]; compound concentration: 6.25uM -0.00155 | [8]; compound concentration: 12.5uM -0.143 | [8]; compound concentration: 25uM -0.115 | [8]; compound concentration: 50uM 0.0192 | [8]; compound concentration: 100uM -0.022 | [8]; compound concentration: 200uM -0.133 | [9]; compound concentration: 50uM -0.0637 | [9]; compound concentration: 200uM -0.0883 | [10]; compound concentration: 50uM -0.0341 | [10]; compound concentration: 200uM -0.418

USP16 (UniProt Q9Y5T5)
UniProt Q9Y5T5, sequence (Q9Y5T5 whole entry, looked up): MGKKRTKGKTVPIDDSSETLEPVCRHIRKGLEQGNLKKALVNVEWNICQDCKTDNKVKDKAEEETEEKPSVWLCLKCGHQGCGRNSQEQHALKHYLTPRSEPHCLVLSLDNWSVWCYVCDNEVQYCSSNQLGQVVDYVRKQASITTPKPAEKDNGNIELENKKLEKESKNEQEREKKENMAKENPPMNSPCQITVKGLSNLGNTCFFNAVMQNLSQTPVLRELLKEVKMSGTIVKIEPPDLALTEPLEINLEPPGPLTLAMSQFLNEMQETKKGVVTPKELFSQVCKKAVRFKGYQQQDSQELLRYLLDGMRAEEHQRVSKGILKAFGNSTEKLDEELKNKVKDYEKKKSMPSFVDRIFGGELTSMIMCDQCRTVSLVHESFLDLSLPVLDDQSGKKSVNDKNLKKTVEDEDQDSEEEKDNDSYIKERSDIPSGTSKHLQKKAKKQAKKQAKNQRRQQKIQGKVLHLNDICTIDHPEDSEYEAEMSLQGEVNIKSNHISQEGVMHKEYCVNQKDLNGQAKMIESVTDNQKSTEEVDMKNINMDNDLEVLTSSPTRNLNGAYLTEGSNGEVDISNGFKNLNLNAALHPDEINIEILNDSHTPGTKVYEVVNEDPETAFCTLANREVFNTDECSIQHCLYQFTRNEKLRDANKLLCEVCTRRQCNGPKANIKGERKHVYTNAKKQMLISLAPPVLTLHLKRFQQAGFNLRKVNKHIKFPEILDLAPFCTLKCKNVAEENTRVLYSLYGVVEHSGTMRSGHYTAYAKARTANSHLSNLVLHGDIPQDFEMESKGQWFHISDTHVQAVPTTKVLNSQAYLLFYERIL
inactive: [1]; compound concentration: 50uM -0.0823 | [1]; compound concentration: 200uM -0.556 | [2]; compound concentration: 50uM -0.113 | [2]; compound concentration: 200uM -0.275 | [3]; compound concentration: 50uM 0.0401 | [3]; compound concentration: 200uM -0.748 | [4]; compound concentration: 50uM -0.209 | [4]; compound concentration: 200uM -0.00919 | [5]; compound concentration: 50uM -0.0288 | [5]; compound concentration: 200uM -0.558 | [6]; compound concentration: 0.78uM -0.182 | [6]; compound concentration: 1.56uM -0.165 | [6]; compound concentration: 3.13uM -0.0224 | [6]; compound concentration: 6.25uM -0.111 | [6]; compound concentration: 12.5uM -0.299 | [6]; compound concentration: 25uM -0.0714 | [6]; compound concentration: 50uM -0.0894 | [6]; compound concentration: 100uM -0.233 | [6]; compound concentration: 200uM -0.491 | [7]; compound concentration: 0.78uM -0.0997 | [7]; compound concentration: 1.56uM -0.0515 | [7]; compound concentration: 3.13uM -0.248 | [7]; compound concentration: 6.25uM -0.0769 | [7]; compound concentration: 12.5uM -0.00208 | [7]; compound concentration: 25uM -0.0915 | [7]; compound concentration: 50uM -0.387 | [7]; compound concentration: 100uM -0.167 | [7]; compound concentration: 200uM -0.479 | [8]; compound concentration: 0.78uM -0.177 | [8]; compound concentration: 1.56uM -0.318 | [8]; compound concentration: 3.13uM 0.0709 | [8]; compound concentration: 6.25uM -0.00683 | [8]; compound concentration: 12.5uM -0.0549 | [8]; compound concentration: 25uM 0.0133 | [8]; compound concentration: 50uM 0.0578 | [8]; compound concentration: 100uM -0.181 | [8]; compound concentration: 200uM -0.253 | [9]; compound concentration: 50uM -0.285 | [9]; compound concentration: 200uM -0.652 | [10]; compound concentration: 50uM -0.265 | [10]; compound concentration: 200uM -0.972

OTUB1 (UniProt Q96FW1)
UniProt Q96FW1, sequence (Q96FW1 whole entry): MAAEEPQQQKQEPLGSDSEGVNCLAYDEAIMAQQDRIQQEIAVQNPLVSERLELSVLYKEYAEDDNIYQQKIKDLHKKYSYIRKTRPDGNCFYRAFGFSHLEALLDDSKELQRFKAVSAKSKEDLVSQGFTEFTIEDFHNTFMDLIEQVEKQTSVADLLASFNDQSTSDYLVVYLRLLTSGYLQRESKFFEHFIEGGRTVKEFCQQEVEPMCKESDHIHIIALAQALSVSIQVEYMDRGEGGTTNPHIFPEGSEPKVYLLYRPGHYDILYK
inactive: [1]; compound concentration: 50uM -0.117 | [1]; compound concentration: 200uM -0.154 | [2]; compound concentration: 50uM -0.275 | [2]; compound concentration: 200uM -0.196 | [3]; compound concentration: 50uM -0.211 | [3]; compound concentration: 200uM -0.426 | [4]; compound concentration: 50uM 0.106 | [4]; compound concentration: 200uM -0.247 | [5]; compound concentration: 50uM -0.281 | [5]; compound concentration: 200uM -0.037 | [6]; compound concentration: 0.78uM -0.196 | [6]; compound concentration: 1.56uM -0.0742 | [6]; compound concentration: 3.13uM -0.226 | [6]; compound concentration: 6.25uM -0.309 | [6]; compound concentration: 12.5uM -0.314 | [6]; compound concentration: 25uM -0.147 | [6]; compound concentration: 50uM -0.404 | [6]; compound concentration: 100uM -0.172 | [6]; compound concentration: 200uM -0.492 | [7]; compound concentration: 0.78uM 0.0648 | [7]; compound concentration: 1.56uM -0.00906 | [7]; compound concentration: 3.13uM -0.216 | [7]; compound concentration: 6.25uM -0.197 | [7]; compound concentration: 12.5uM -0.122 | [7]; compound concentration: 25uM -0.199 | [7]; compound concentration: 50uM -0.236 | [7]; compound concentration: 100uM -0.0374 | [7]; compound concentration: 200uM -0.142 | [8]; compound concentration: 0.78uM -0.244 | [8]; compound concentration: 1.56uM -0.103 | [8]; compound concentration: 3.13uM -0.28 | [8]; compound concentration: 6.25uM -0.301 | [8]; compound concentration: 12.5uM -0.188 | [8]; compound concentration: 25uM -0.119 | [8]; compound concentration: 50uM -0.16 | [8]; compound concentration: 100uM -0.00187 | [8]; compound concentration: 200uM -0.123 | [9]; compound concentration: 50uM 0.198 | [9]; compound concentration: 200uM -0.422 | [10]; compound concentration: 50uM -0.107 | [10]; compound concentration: 200uM -0.0707

ALG13 (UniProt Q9NP73)
UniProt Q9NP73, sequence (Q9NP73 whole entry): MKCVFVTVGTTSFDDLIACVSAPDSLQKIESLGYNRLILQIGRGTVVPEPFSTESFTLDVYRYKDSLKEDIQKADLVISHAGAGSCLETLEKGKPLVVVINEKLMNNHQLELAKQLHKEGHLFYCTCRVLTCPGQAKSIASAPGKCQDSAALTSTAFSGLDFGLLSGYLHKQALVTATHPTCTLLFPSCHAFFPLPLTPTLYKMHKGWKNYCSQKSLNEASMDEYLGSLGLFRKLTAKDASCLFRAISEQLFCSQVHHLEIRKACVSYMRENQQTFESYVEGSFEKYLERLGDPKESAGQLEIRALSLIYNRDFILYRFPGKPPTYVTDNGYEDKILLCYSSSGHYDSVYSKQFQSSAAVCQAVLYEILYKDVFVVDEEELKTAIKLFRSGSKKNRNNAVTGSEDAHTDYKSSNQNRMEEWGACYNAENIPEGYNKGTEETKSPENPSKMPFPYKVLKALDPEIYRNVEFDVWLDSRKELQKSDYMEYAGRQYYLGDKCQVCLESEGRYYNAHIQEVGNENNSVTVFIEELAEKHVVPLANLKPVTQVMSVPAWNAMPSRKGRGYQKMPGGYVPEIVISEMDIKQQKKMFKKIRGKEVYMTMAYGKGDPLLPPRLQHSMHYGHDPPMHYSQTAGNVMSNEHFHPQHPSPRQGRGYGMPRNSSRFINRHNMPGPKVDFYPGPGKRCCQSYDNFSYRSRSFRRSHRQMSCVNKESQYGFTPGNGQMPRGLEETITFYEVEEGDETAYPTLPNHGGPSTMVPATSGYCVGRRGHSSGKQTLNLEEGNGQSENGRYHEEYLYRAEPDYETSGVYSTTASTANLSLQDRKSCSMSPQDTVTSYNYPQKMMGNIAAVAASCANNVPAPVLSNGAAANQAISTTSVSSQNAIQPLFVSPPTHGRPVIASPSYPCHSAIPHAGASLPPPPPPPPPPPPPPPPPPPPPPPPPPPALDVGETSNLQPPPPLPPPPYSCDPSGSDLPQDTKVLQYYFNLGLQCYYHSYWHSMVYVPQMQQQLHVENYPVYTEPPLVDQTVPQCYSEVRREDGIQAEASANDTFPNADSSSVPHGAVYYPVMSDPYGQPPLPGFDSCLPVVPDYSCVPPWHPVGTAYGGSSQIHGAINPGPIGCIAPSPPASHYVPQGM
inactive: [1]; compound concentration: 50uM 0.393 | [1]; compound concentration: 200uM 0.533 | [2]; compound concentration: 50uM 0.284 | [2]; compound concentration: 200uM 0.203 | [3]; compound concentration: 50uM 0.0225 | [3]; compound concentration: 200uM 0.439 | [4]; compound concentration: 50uM 0.238 | [4]; compound concentration: 200uM -0.0439 | [5]; compound concentration: 50uM 0.11 | [5]; compound concentration: 200uM 0.324 | [6]; compound concentration: 0.78uM 0.19 | [6]; compound concentration: 1.56uM 0.107 | [6]; compound concentration: 3.13uM -0.625 | [6]; compound concentration: 6.25uM -0.155 | [6]; compound concentration: 12.5uM -0.336 | [6]; compound concentration: 25uM -0.19 | [6]; compound concentration: 50uM -0.356 | [6]; compound concentration: 100uM 0.221 | [6]; compound concentration: 200uM -0.15 | [7]; compound concentration: 0.78uM 0.187 | [7]; compound concentration: 1.56uM 0.128 | [7]; compound concentration: 3.13uM 0.146 | [7]; compound concentration: 6.25uM 0.328 | [7]; compound concentration: 12.5uM 0.0757 | [7]; compound concentration: 25uM -0.0189 | [7]; compound concentration: 50uM -0.26 | [7]; compound concentration: 100uM -0.0849 | [7]; compound concentration: 200uM 0.156 | [8]; compound concentration: 0.78uM 0.0472 | [8]; compound concentration: 1.56uM -0.48 | [8]; compound concentration: 3.13uM 0.0655 | [8]; compound concentration: 6.25uM -0.00893 | [8]; compound concentration: 12.5uM -0.0224 | [8]; compound concentration: 25uM 0.337 | [8]; compound concentration: 50uM -0.216 | [8]; compound concentration: 100uM 0.0146 | [8]; compound concentration: 200uM -0.203 | [9]; compound concentration: 50uM 0.0103 | [9]; compound concentration: 200uM 0.0355 | [10]; compound concentration: 50uM 0.0738 | [10]; compound concentration: 200uM 0.242

From the supplement of paper PMC11732987, “Enantioselective OTUD7B fragment discovery through chemoproteomics screening and high-throughput optimisation” (Communications Chemistry, 2025)
